NSD2 inh – blocks human histone methyltransferase NSD2 | O96028 | NSD2 peptide methylation, AlphaScreen, 120 min | inhibition, % at 12.5 µM | hit rate 0.54% among 310,000; in the data active = inhibition above about 50%
Shn3 inh set2 – inhibitors of Schnurri-3 3'UTR reporter in osteoblasts. Clone20 osteoblast Shn3 3'UTR firefly luciferase, 24 h. inhibition, % at 12.5 µM. hit rate 0.52% among 360,000;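 active = mean inhibition of at least 75% with every replicate also reaching 75%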;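 also: 0% = median of neutral control wells and 100% = pilot-screen positive control compound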
LMP1 NFkB inh – Epstein-Barr LMP1 NF-kappaB reporter inhibition; hit rate 0.69% among 350,000; inhibition, % at 12.5 µM; LMP1-induced NF-kappaB luciferase reporter cells, luminescence; in the data active = inhibition above about 41%;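 also: 0% = neutral control wells and 100% = reference inhibitor control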
PAX8 reporter – lowers PAX8-driven luciferase in RMG-I cells; AID 652154; hit rate 1.2% among 360,000; RMG-I TPO-luciferase reporter, SteadyGlo, 24 h; inhibition, % at 12.6 µM;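 active = mean replicate inhibition at least 60% with every replicate also reaching 60%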;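 also: luciferase light reporting Pax8 driven TPO promoter activity; plate controls were median of neutral control wells for no effect and mitoxantrone controls for full effect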
N-glyco inh – N-linked glycosylation inhibition; AID 588692; D54 ERlucT glycosylation luciferase reporter, 24 h; percent of 100 nM tunicamycin response; reporter increase, % at 12.5 µM; hit rate 0.23% among 360,000;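 active = mean luciferase reporter signal, scaled so untreated is 0 and the glycosylation-blocking control 100, at or above a set limit in every replicate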;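 also: luciferase carries N-glycosylation sites so blocking glycosylation raises the light; 0% = median of neutral control wells and 100% = median of 100 nM tunicamycin wells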
HIV Env fusion – HIV envelope-mediated fusion inhibition; HeLa-JRFL Env/CEM21 cell fusion, luciferase; inhibition, % at 12.3 µM; hit rate 1.1% among 360,000; AID 651610;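 active = mean replicate inhibition score of at least 50 and every replicate individually at or above 50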;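 also: 0% = plate neutral controls and 100% = maraviroc near 300 nM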
AlphaScreen art – interferes with AlphaScreen signal, flagging NSD2 false positives; shares compounds with NSD2 inh; AlphaScreen artifact counterscreen, preloaded methylated H4 peptide; AC35, µM (doses to about 10 µM), inactives show at the highest dose activity change, negative = signal loss; hit rate 9.4% among 1,500; call rule not given here
The depositor's hits bear a star; · = no result shown; + = active, no number; [ ] = remark or other dose. The list is not random: actives were taken first. Their share in the collection is about 2.8%.

SMILES	NSD2 inh	Shn3 inh set2	LMP1 NFkB inh	PAX8 reporter	N-glyco inh	HIV Env fusion	AlphaScreen art
CC1=CCC2C(=O)N(c3cccc(C(=O)N(C)C4CCCCC4)c3)C(=O)C2C1 (stereo not drawn)	89*	8	2	-1	-1	-1	1%
C[C@H]1CN([C@@H](C)CO)C(=O)c2cc(NS(=O)(=O)c3ccc(F)cc3)ccc2O[C@@H]1CN(C)C	·	·	·	26	·	·	·
O=C(Nc1ccc(C(F)(F)F)cc1)Nc1ccc2c(c1)[C@H]1C[C@H](CC(=O)N3CCc4ccccc4C3)O[C@@H](CO)[C@H]1O2	·	·	·	43	·	7[16.7 µM]	·
CC(NC(=O)c1ccccc1NC(=O)CN1CCN(c2ccccc2O)CC1)c1ccccc1 (stereo not drawn)	0	11	11	22	-4	5	·
Cc1ccc(S(=O)(=O)N(C)C[C@H]2Oc3ccc(NC(=O)CCN4CCOCC4)cc3CC(=O)N([C@@H](C)CO)C[C@H]2C)cc1	·	·	·	1	·	·	·
CCSc1ccc([C@@H]2[C@H]3C(=O)N(CC)C(=O)[C@H]3[C@]3(C(=O)OC)CCCCN23)cc1	·	-2	-8	-4	0	-15	·
CCCC[C@@H](O)C1=C(COc2ccccc2)C[C@H]2C(=O)N(Cc3ccccc3)C(=O)[C@H]2[C@H]1CO	·	·	·	·	·	26[16.7 µM]	·
O=C(NCc1ccccc1)[C@@H]1[C@@H](CO)[C@@H]2Cn3c(ccc(-c4cccnc4)c3=O)[C@@H]2N1Cc1cocn1	·	·	·	·	·	5[16.7 µM]	·
CCCCCOc1ccc(NS(C)(=O)=O)cc1	0	-25	78*	·	-2	·	·
CN(C(=O)CSc1nc(-c2ccc(C(C)(C)C)cc2)c(C#N)c(=O)[nH]1)C1CCCCC1	60*	-7	9	-21	1	4	-3%
Cc1cc(SCC(=O)c2ccc(O)c(O)c2)nc2ccccc12	67*	15	5	34	0	-9	-18%
COc1ccc(NC(=O)N(C)C[C@@H]2OCCCC[C@@H](C)Oc3ccc(NC(=O)Nc4ccccc4)cc3C(=O)N([C@@H](C)CO)C[C@H]2C)cc1	·	·	·	-2	·	4[16.7 µM]	·
Cc1c(N=C2C=CC(=O)c3ccccc32)c(=O)n(-c2ccccc2)n1C	89*	-12	-12	11	4	2	-8%
Cc1ccc(P(=O)(CSC(=N)N)c2ccc(C)cc2)cc1	1	-12	-19	24	4	-30	·
Cc1cc(=O)n(Cc2ccccc2)c(O)c1C#N	53*	10	-5	-55	1	1	-7%
CO[C@H]1CN(C)C(=O)c2cc(NC(=O)c3cccc(F)c3)ccc2OC[C@H](C)N(CC2CC2)C[C@@H]1C	·	·	·	-9	·	·	·
Cc1noc(C)c1NC(=O)N(C)C[C@@H]1OCCCC[C@H](C)Oc2ccc(N(C)C)cc2C(=O)N([C@H](C)CO)C[C@H]1C	·	·	·	-14	·	-6[16.7 µM]	·
O=C(C1CCOCC1)N1CC[C@@H]2[C@@H](CO)Nc3ccc(-c4ccc(F)cc4)cc3[C@@H]21	·	·	·	-2	·	·	·
CN(C)C(=O)c1cccc(-c2ccc(C3[C@@H]4CN(C(=O)c5ccccn5)C[C@H]3N4)cc2)c1 (stereo partly drawn)	·	·	·	-6	·	·	·
CCOC(=O)C1(C)CCCN1C(=O)c1cccc(F)c1 (stereo not drawn)	59*	-11	·	-28	1	-8	1%
C=CCC1C=C(Cc2ccccc2)CC(CC=C)N1 (stereo not drawn)	54*	2	3	1	-3	17	-4%
COc1ccc(OCCSc2nnc(CCNC(=O)c3ccc(Cl)c(Cl)c3)n2C)cc1	59*	40	-9	·	2	·	1%
O=[N+]([O-])c1ccc(N(CC(O)CN2CCCCC2)S(=O)(=O)c2ccccc2)cc1 (stereo not drawn)	68*	16	3	-21	-2	-16	-1%
O=C1CCCc2cnnn2COC[C@H](Cc2ccccc2)N1	·	·	·	8	·	-32[16.7 µM]	·
COc1ccccc1CNC(=O)C(NC(=O)Nc1ccccc1)C(C)C (stereo not drawn)	106*	4	-6	16	-1	-3	-4%
SMILES	NSD2 inh	Shn3 inh set2	LMP1 NFkB inh	PAX8 reporter	N-glyco inh	HIV Env fusion	AlphaScreen art
COc1ccc(-c2nnc(SCC(=O)c3ccc(O)cc3O)o2)cc1	81*	-29	-1	8	0	-23	-3%
CCn1c(-c2cc3c(C(F)(F)F)nn(C)c3s2)n[nH]c1=S	52*	8	11	7	4	-227	-6%
C[C@H](CO)N1C[C@H](C)[C@H](CN(C)C(=O)Nc2ccc(F)cc2)Oc2ccc(NC(=O)Nc3ccccc3)cc2C1=O	·	·	·	8	·	·	·
C[C@@H]1CN([C@@H](C)CO)C(=O)c2cc(NC(=O)Nc3ccc(C(F)(F)F)cc3)ccc2O[C@@H](C)CCCCO[C@@H]1CN(C)C(=O)Nc1ccccc1	·	·	·	-12	·	·	·
CCN1CCN(Cc2ccc(NC(=O)c3cc(NC(=O)c4ccc5n[nH]nc5c4)cc(OC)c3)cc2C(F)(F)F)CC1	·	-27	-18	4	-2	-15	·
COc1ccc(NC(=O)C(Cl)=C(Cl)Cl)cn1	2	9	3	52	0	1	·
Cc1ccc(C(=O)NC(=S)NNC(=O)c2ccccc2O)cc1	50*	8	17	6	-1	12	-7%
CC(C)CC(N)c1csc(NC(=O)NCCc2ccccc2)n1 (stereo not drawn)	0	-4	·	4	-3	4	·
Cc1ccc(Cl)cc1NC(=O)C[n+]1ccc(Cc2ccc([N+](=O)[O-])cc2)cc1	84*	-8	2	60	9	-3	-10%
COc1ccc(/C=C/CN2CCN(Cc3ccccc3)C(CCO)C2)cc1 (stereo not drawn)	1	2	51*	-16	-1	-8	·
CN1CCN(C(=O)C[C@@H]2C=C[C@H](NC(=O)Nc3ccccc3F)[C@H](CO)O2)CC1	·	·	·	-7	·	8[16.7 µM]	·
Cn1cnc(S(=O)(=O)N2CC[C@@H]3[C@H](CO)Nc4ccc(-c5ccccc5)cc4[C@@H]32)c1	·	·	·	-30	·	·	·
C=CCc1cc(/C=C/c2nc(O)c([N+](=O)[O-])c(=O)[nH]2)cc(OC)c1O	78*	-2	1	8	1	-3	-9%
COc1ccc(OCC(=O)NNc2c3ccccc3nc3ccccc23)cc1	61*	8	8	·	-2	59*	3%
CCN(CC)CCCN(Cc1cc2cc(OC)c(OC)cc2[nH]c1=O)C(=O)Nc1ccccc1	51*	-6	1	-37	5	-82	0%
COCCn1c(N)c(N(Cc2ccccc2)C(=O)c2cc(=O)[nH]c3ccccc23)c(=O)[nH]c1=O	93*	13	-5	4	3	·	-6%
CC(OC(=O)c1ccc2ccccc2c1)C(=O)N(C)Cc1ccccc1 (stereo not drawn)	-2	1	-5	1	0	·	·
CCCNC(=O)C[C@@H]1CC[C@@H]2[C@@H](COc3ccc(NC(=O)Nc4c(C)noc4C)cc3C(=O)N2C)O1	·	·	·	-10	·	·	·
Cc1ccc(S(=O)(=O)N2CC3(O)CN(C(=O)OC(C)C)N(C(=O)OC(C)C)CC3(OC(=O)NC3CC3)C2)cc1 (stereo not drawn)	-2	·	·	-21	·	-13	·
